Laboratory results published in the OligoGym collection.

biological target: TSEN34; experiment: pooled miR-30 sensor sort-seq; sequence = guide strand; conditions: shRNA
Note: reference of the scale not given here.

Sequence | sensor-assay potency score (higher = more potent)
ATCACTGGTCTCATCCTCTTTG | -0.941
AATCTTCTCCAGGAGCTCCTGA | -1.01
TCGGGCATCAGCAGCAGCGGGA | -1.31
TACTGTAGCGCAGCTCGTGGGC | -0.594
TTTCTGCTTCTTAGCAGCCTGG | -1.47
TAGACTGGACACGCCAGTCCAG | -1.11
TAGACCAGGAAGTCACCTCCGA | 0.0618
TCTGTAGATACTGTAGCGCAGC | -0.735
TTCTGCTTCTTAGCAGCCTGGC | -0.77

biological target: TSPAN3; experiment: as above; conditions: shRNA

Sequence | sensor-assay potency score (higher = more potent)
TAGGTCTTATACACTTTCTGAA | -0.69
TACACTTTCTGAATGCTGCGAT | 1.02
TTGCTCTGTAAACATATCCCAA | -1.02
AACCACTACAACAACTTCTGTG | 0.151
AATTCCACAACAATGCAGCTGT | 0.00279
TAAGCAGGATCTCTACTCCTTC | -0.519
TTTCTTGTAGCTTCTTCACTAC | -0.264
TTTCTTTGAACCAATCTGTATT | -1.05
TTGCTGGCAGTCTCTCTGCAGC | -1.25
TTATACACTTTCTGAATGCTGC | -0.18
TTCTGTGACAAAAACCAAGAGC | -0.255

biological target: TSPAN8; experiment: as above; conditions: shRNA

Sequence | sensor-assay potency score (higher = more potent)
TATGTCTAGAAGATATCTGTGG | -0.374
TATGAAAAACAACAGAAGCATG | -1.79
TTGCTTGAGAGTCATTGCTTAC | -1.33
TATAGCACCGCAGCATCCCAGG | -1.12
AACAACAGAAGCATGCAGCGAC | -0.179
TTGAGAGTCATTGCTTACTCGT | -0.804
TTGTTTTCCATTATAGCTTTGG | -0.474
TAGGATACCTGTCGCCACCTGC | -0.685
TAGATTTGAAAACAGCTCCTAG | -0.482
TTTGAAAACAGCTCCTAGGATA | -0.99
TTAGATTTGAAAACAGCTCCTA | 0.475

biological target: TSPY2; experiment: as above; conditions: shRNA

Sequence | sensor-assay potency score (higher = more potent)
ATGAACACGATGCTTCTCTTCT | -0.856
TCTTGCAGAGATGAACACGATG | -0.976
TCCTGCACAGCCTCCATCCTGA | -1.01

biological target: TSPYL2; experiment: as above; conditions: shRNA

Sequence | sensor-assay potency score (higher = more potent)
TTGATCAAAATTGAAATTCTGG | 0.568
TCTCTGTCGTCATCATCGCTGC | -0.7
TTGATAATCTCAGCAATCCTGT | -0.197
TTGTGGTCAGGATTCTCGCTGT | -0.451
TCAATGTCTGAGATCTCGCTGA | 0.0217
TCATTGTCACTGTCGCTGCTGT | -0.335
